# In the OligoGym collection:
# Target: PAFAH1B2
# Experiment: pooled miR-30 sensor sort-seq; sequence = guide strand
# Settings: shRNA
# Note: reference of the scale not given here.
row,Sequence,sensor-assay potency score (higher = more potent)
1,TAATATTCTCCAGTTCTCCATT,-1.1
2,TTCTTCTGCTGTATTTTCGTGG,-0.326
3,ATGAATTTAAACAACAATCTTC,-0.0238
4,TTTCGTGGTTATTTGTTCCTAC,0.14
5,TTAGTCTCCACAAAACATGTCT,-0.124
6,TTGCTGCATTAACTGCACCATG,-1.37
7,TACCCAGACAACAATGACCTTA,-0.359
8,TGTGCTGAGACATCCATCGGTC,-0.024
9,TTGTGCTGAGACATCCATCGGT,0.723

# Target: PAG1
# Experiment: as above
# Settings: shRNA
row,Sequence,sensor-assay potency score (higher = more potent)
1,TTCTTGTGTAGTTATCTGCCTA,-0.676
2,TTAAACTGTAGCATTAGCTCAA,0.54
3,TAATATTTGAAAACTCTTGGGG,0.247
4,TAAACTGTAGCATTAGCTCAAG,-0.488
5,TTGTTTTTGATAACTACCTTTC,-0.868
6,TACATAATAGAACATATCCTAA,-0.651
7,TTACTGATGAGTACATAGCTGA,-0.0368
8,TTTTCTTTTCTATATAGCGTTT,-1.01
9,TAAATTTCACATAACCTGCTAT,0.485
10,TTGCAAAATAATGACAACCAAC,-1.68
11,TTTTTTGTTTCTGTCCACCGAG,-0.11
12,TTTTTGTTTCTGTCCACCGAGG,-1.07

# Target: PALB2
# Experiment: as above
# Settings: shRNA
row,Sequence,sensor-assay potency score (higher = more potent)
1,TAAATTTTTACTTGCATCCTTA,0.122
2,TTGAATAAATAATTTTTCGTGC,-0.674
3,TTTGTATAGGTAATCCTCCTGG,0.029
4,TTAGGAATGTATCAACACCTTT,-0.84
5,TTTGCTACTGATTTCTTCCTGT,0.661
6,TACAGCATCACACCCACGCTGA,-0.615
7,TATAGCTTTATTTACAAGGAGG,-1.15
8,TTCCTGTGTATCTTCTACCAGG,-0.953
9,TAACATAATATTCTGCAGGAAA,-1.13
10,TTGTTCTAACATAATATTCTGC,-0.275
11,TTCTTGAACTTGGTTGTCCTGT,0.276
12,TACATGGCTCTTTACAACCGGC,-0.961

# Target: PALM2-AKAP2
# Experiment: as above
# Settings: shRNA
row,Sequence,sensor-assay potency score (higher = more potent)
1,TTCTAATGCAGTATTGTTCTTT,0.398
2,TTTTAGATTTGTGTGTCTCATA,-0.987
3,TTAGTCAGTGGCTTGTCTGAGT,0.113
4,TTGACAGATCTTGAGAACTGAT,-0.51
5,TTGTTCTTTCTCATGCTCGTCA,0.379
6,TCTGGCAACATCATTATCCAGG,-0.478
7,TTGAATGGCATTCTGCACCAGG,-0.555
